Key:
Assay in all cases: DAPPL (digital affinity profiling via proximity ligation, sequencing); 10 mM Tris-HCl pH 7.5, 50 mM NaCl, 1 mM DTT, 4% glycerol, room temperature, 30 min; GST-TFs on glutathione beads, 16-mer random dsDNA library, 0.1% formaldehyde crosslink after washing; high values mean tight binding
[1] = target: T1, FEV (Homo sapiens, UniProt Q99581 1-238); conditions: protein: recombinant; tags: N-terminal GST; dsDNA, one strand shown
T1 sequence: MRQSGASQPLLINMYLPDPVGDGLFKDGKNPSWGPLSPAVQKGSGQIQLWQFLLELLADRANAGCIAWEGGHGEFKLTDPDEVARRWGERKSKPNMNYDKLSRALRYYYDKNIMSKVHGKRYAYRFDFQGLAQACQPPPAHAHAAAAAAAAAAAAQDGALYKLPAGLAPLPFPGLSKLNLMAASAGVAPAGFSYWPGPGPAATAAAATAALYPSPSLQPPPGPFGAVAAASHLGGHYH
Outline: (§1)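 In yeast, human transcription factors were expressed with a GST fusion, then pulled down on glutathione beads and given DNA barcodes. Pooled with a tag-only sample, they were exposed to 200 nmole of a 16-mer random double-stranded DNA library (Tris/NaCl/DTT/glycerol buffer, room temperature, 30 min), washed, crosslinked with 0.1% formaldehyde, proximity-ligated using BsaI/T4 ligase for 1 h at 37 °C, PCR-amplified and read on an Illumina NextSeq500. Each hexamer's frequency of reads for a factor, divided by the matching frequency for the tag-only sample, gives the binding signal.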

[2] = target: ETV5 (Homo sapiens, UniProt P41161 1-510); conditions: protein: recombinant; tags: N-terminal GST; dsDNA, one strand shown
ETV5, sequence (P41161 whole entry): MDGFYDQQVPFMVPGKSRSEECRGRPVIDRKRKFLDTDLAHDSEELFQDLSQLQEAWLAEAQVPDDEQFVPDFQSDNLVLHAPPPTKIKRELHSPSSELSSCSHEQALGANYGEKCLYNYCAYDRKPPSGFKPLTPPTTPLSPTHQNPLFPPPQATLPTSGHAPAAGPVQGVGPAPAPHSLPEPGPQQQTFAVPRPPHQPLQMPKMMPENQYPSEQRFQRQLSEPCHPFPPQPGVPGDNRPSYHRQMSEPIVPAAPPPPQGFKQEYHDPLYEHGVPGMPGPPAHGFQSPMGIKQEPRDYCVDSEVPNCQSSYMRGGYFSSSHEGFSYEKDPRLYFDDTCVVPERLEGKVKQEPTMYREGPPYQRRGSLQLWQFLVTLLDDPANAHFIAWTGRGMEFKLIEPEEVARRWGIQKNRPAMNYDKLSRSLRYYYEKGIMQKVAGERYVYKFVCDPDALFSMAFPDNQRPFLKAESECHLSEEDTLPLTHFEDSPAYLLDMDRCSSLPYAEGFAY
Outline: as §1

[3] = target: HSF1 (Homo sapiens, UniProt Q00613 1-529); conditions: protein: recombinant; tags: N-terminal GST; chain copies: 3; dsDNA, one strand shown
HSF1, sequence (Q00613 whole entry): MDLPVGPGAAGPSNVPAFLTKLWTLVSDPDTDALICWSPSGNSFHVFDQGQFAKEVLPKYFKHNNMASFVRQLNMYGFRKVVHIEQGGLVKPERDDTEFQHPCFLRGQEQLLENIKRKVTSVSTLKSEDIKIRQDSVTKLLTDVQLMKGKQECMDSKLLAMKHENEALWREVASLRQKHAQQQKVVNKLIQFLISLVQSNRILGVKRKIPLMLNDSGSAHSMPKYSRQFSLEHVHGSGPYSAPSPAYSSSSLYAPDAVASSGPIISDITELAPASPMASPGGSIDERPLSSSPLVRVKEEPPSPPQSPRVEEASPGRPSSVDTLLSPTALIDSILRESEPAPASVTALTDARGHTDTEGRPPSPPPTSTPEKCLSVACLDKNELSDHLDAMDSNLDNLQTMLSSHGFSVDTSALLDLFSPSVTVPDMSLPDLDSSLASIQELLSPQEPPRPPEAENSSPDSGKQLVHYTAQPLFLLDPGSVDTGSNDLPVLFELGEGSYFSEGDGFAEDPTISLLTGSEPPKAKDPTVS
Outline: as §1

[4] = target: T2, SPIC (Homo sapiens, UniProt Q8N5J4 1-248); conditions: protein: recombinant; tags: N-terminal GST; dsDNA, one strand shown
T2 sequence: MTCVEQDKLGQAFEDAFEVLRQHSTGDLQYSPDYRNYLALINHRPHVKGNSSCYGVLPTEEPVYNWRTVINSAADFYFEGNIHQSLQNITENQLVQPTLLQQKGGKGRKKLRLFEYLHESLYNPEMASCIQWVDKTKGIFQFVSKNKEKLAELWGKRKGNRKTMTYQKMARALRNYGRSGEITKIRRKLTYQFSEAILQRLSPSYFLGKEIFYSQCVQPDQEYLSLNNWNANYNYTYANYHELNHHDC
Outline: as §1

[5] = target: ELF4 (Homo sapiens, UniProt Q99607 1-663); conditions: protein: recombinant; tags: N-terminal GST; dsDNA, one strand shown
ELF4, sequence (Q99607 whole entry): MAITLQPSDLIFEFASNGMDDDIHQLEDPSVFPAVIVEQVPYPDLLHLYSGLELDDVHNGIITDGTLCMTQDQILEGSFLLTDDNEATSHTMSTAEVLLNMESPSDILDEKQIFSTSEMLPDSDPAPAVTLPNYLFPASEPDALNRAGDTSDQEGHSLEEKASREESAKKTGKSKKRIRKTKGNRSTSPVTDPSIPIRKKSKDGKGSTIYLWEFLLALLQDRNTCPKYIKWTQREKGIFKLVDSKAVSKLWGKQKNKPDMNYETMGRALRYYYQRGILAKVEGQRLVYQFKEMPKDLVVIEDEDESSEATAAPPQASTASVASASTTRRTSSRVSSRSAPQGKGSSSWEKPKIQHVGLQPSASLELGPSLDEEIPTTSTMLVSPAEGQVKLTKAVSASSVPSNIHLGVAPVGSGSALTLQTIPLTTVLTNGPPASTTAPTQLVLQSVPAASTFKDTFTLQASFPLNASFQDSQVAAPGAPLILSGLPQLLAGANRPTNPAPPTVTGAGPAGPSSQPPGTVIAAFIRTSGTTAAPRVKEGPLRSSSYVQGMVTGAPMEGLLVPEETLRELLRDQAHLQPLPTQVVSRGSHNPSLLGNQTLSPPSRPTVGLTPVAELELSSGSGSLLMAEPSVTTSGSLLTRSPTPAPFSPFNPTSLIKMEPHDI
Outline: as §1

[6] = target: T3, ELK4 (Homo sapiens, UniProt P28324-2 1-405); conditions: protein: recombinant; tags: N-terminal GST; dsDNA, one strand shown
T3 sequence: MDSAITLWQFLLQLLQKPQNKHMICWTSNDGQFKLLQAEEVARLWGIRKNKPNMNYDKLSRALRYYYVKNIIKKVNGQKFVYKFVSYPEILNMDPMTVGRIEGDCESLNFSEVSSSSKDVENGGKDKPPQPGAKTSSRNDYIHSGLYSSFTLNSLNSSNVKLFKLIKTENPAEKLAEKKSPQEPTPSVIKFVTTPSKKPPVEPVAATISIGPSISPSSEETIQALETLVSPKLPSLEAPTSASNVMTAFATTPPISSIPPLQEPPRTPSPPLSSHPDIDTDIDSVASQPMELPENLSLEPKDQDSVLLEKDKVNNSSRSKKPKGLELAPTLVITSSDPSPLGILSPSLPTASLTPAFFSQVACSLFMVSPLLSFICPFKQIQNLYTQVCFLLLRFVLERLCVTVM
Outline: as §1

[7] = target: T4, ETV2 (Homo sapiens, UniProt O00321 1-342); conditions: protein: recombinant; tags: N-terminal GST; dsDNA, one strand shown
T4 sequence: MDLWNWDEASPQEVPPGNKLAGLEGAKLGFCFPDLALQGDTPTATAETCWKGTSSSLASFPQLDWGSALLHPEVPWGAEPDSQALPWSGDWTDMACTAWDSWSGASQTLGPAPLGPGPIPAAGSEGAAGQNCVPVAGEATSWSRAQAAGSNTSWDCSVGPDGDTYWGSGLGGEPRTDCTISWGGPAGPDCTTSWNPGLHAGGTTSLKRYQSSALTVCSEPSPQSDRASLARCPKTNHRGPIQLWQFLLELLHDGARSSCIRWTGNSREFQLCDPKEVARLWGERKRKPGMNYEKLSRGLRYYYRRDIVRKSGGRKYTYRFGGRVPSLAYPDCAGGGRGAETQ
Outline: as §1

[8] = target: T5, ELF3 (Homo sapiens, UniProt P78545 1-371); conditions: protein: recombinant; tags: N-terminal GST; dsDNA, one strand shown
T5 sequence: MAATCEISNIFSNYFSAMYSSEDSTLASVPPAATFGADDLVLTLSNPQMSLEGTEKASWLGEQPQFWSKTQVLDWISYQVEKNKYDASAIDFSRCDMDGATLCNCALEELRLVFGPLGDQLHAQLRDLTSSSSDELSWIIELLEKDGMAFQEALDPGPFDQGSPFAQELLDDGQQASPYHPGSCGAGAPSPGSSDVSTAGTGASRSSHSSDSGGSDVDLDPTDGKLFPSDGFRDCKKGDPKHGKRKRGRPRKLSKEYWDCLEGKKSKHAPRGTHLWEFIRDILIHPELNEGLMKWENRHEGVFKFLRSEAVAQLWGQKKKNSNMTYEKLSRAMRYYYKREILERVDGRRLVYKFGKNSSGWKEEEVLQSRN
Outline: as §1

[9] = target: CRX (Homo sapiens, UniProt O43186 1-299); conditions: protein: recombinant; tags: N-terminal GST; dsDNA, one strand shown
CRX, sequence (O43186 whole entry): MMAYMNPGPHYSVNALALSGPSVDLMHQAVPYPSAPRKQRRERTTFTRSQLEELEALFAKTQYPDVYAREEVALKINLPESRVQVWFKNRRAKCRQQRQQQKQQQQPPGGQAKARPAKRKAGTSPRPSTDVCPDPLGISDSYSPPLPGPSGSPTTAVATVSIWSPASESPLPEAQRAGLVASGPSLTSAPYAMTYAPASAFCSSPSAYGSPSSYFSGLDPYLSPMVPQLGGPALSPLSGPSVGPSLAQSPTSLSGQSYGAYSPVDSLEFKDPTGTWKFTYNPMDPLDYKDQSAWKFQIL
Outline: as §1

[10] = target: ETV1 (Homo sapiens, UniProt P50549 1-477); conditions: protein: recombinant; tags: N-terminal GST; dsDNA, one strand shown
ETV1, sequence (P50549 whole entry): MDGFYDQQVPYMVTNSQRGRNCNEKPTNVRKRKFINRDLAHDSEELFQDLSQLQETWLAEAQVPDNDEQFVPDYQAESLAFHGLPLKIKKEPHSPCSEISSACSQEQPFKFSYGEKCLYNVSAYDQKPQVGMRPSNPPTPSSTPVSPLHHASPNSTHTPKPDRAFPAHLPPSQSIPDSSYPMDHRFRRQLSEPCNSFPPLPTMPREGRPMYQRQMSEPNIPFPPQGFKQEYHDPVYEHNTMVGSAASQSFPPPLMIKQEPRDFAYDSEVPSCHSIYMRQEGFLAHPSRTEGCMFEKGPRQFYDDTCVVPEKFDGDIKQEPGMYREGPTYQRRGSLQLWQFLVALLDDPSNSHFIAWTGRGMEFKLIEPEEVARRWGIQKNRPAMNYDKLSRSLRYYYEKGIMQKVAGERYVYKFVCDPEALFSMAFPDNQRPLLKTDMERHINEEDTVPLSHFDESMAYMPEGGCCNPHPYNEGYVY
Outline: as §1

[11] = target: T6, ERF (Homo sapiens, UniProt P50548 1-548); conditions: protein: recombinant; tags: N-terminal GST; dsDNA, one strand shown
T6 sequence: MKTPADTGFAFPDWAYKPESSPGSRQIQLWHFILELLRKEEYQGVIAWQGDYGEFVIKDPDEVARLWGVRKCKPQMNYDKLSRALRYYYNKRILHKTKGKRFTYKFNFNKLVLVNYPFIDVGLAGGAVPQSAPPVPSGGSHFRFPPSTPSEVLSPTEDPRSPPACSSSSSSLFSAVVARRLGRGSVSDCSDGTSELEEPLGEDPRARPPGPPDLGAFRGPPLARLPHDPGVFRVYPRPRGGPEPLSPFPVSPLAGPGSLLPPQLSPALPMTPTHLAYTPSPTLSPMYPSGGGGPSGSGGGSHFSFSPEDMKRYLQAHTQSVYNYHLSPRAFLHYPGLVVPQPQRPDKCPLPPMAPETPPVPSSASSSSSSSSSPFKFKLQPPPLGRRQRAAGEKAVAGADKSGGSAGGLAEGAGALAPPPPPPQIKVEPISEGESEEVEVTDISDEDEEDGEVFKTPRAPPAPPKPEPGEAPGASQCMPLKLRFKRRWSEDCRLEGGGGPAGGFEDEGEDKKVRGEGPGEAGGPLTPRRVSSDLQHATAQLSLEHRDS
Outline: as §1

[12] = target: T7, ETV3L (Homo sapiens, UniProt Q6ZN32 1-361); conditions: protein: recombinant; tags: N-terminal GST; dsDNA, one strand shown
T7 sequence: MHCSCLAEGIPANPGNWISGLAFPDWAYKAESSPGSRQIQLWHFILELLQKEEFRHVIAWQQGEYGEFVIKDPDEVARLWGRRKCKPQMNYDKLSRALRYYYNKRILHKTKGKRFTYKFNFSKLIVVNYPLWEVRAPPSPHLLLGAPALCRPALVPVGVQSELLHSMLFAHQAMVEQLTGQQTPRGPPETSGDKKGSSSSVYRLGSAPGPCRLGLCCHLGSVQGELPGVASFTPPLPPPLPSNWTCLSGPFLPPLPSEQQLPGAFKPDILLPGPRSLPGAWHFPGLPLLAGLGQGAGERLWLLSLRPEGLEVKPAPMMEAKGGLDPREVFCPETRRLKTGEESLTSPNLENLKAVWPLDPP
Outline: as §1

[13] = target: T8, ETS2 (Homo sapiens, UniProt P15036 1-469); conditions: protein: recombinant; tags: N-terminal GST; dsDNA, one strand shown
T8 sequence: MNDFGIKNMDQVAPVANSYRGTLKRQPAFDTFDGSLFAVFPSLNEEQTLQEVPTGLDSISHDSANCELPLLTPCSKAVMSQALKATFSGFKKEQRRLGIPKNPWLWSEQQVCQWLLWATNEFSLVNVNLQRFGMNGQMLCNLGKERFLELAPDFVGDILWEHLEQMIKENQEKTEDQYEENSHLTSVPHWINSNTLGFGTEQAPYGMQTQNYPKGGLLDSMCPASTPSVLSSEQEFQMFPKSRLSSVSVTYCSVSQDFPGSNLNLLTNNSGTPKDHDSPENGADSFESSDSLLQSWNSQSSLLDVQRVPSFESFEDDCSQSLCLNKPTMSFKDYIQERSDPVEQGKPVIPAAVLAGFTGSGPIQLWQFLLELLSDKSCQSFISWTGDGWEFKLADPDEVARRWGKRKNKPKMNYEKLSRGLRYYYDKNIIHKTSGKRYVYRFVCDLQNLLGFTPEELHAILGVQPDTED
Outline: as §1

[14] = target: T9, SPDEF (Homo sapiens, UniProt O95238 1-335); conditions: protein: recombinant; tags: N-terminal GST; dsDNA, one strand shown
T9 sequence: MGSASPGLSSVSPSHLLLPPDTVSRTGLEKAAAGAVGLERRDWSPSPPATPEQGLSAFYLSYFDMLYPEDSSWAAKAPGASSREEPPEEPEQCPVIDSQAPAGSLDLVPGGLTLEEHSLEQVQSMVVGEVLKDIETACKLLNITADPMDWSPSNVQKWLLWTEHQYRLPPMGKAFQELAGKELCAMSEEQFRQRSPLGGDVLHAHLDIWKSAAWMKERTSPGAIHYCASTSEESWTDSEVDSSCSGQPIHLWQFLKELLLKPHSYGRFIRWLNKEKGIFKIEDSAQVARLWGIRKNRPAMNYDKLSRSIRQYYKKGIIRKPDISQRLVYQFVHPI
Outline: as §1

[15] = target: T10, ETV7 (Homo sapiens, UniProt Q9Y603 1-341); conditions: protein: recombinant; tags: N-terminal GST; dsDNA, one strand shown
T10 sequence: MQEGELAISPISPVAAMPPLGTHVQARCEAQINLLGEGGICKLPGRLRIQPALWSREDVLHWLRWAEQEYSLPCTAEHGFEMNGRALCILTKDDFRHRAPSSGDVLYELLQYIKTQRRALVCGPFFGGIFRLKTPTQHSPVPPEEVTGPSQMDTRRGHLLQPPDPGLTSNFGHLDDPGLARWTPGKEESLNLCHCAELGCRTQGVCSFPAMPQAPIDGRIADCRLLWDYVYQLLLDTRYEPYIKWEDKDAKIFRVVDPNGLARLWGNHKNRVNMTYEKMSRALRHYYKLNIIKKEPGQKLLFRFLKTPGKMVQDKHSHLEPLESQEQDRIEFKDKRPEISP
Outline: as §1

[16] = target: T11, ELF5 (Homo sapiens, UniProt Q9UKW6-2 1-255); conditions: protein: recombinant; tags: N-terminal GST; dsDNA, one strand shown
T11 sequence: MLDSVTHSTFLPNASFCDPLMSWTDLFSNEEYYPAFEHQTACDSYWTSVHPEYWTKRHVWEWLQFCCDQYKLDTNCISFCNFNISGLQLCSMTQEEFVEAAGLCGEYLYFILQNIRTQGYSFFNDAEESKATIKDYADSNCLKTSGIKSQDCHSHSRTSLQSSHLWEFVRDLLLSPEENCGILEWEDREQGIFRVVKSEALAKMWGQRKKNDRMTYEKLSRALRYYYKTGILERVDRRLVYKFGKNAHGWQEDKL
Outline: as §1

[17] = target: T12, ETV3 (Homo sapiens, UniProt P41162-2 1-143); conditions: protein: recombinant; tags: N-terminal GST; dsDNA, one strand shown
T12 sequence: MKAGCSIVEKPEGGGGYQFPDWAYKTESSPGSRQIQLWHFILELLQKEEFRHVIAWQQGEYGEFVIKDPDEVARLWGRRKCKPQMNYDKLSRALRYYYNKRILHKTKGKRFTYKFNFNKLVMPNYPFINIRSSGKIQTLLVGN
Outline: as §1

[18] = target: ETV6 (Homo sapiens, UniProt P41212 1-452); conditions: protein: recombinant; tags: N-terminal GST; dsDNA, one strand shown
ETV6, sequence (P41212 whole entry): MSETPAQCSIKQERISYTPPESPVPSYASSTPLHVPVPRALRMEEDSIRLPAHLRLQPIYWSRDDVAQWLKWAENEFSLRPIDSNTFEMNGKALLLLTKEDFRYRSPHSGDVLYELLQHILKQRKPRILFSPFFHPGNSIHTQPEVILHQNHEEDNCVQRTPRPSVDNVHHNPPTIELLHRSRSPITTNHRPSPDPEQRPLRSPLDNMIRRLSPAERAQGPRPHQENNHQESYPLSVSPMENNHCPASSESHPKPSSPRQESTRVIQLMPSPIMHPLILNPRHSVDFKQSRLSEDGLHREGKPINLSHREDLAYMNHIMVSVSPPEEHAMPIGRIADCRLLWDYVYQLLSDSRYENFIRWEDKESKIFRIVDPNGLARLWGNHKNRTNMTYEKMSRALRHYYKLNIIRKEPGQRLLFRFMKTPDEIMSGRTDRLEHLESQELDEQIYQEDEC
Outline: as §1

Question: Which binding signal [1] does the source give for GTATTC here?
Answer: 1.18 fold enrichment (6-mer frequency, TF over GST control)

Question: And the binding signal [2]?
Answer: 1.32 fold enrichment (6-mer frequency, TF over GST control)

Question: What about the binding signal [3] of the same sequence?
Answer: 1.31 fold enrichment (6-mer frequency, TF over GST control)

Question: What about the binding signal [4] of the same sequence?
Answer: 1.33 fold enrichment (6-mer frequency, TF over GST control)

Question: What about the binding signal [5] of the same sequence?
Answer: 1.27 fold enrichment (6-mer frequency, TF over GST control)

Question: And the binding signal [6]?
Answer: 1.16 fold enrichment (6-mer frequency, TF over GST control)

Question: What about the binding signal [7] of the same sequence?
Answer: 1.27 fold enrichment (6-mer frequency, TF over GST control)

Question: What about the binding signal [8] of the same sequence?
Answer: 1.31 fold enrichment (6-mer frequency, TF over GST control)

Question: And the binding signal [9]?
Answer: 1.13 fold enrichment (6-mer frequency, TF over GST control)

Question: And the binding signal [10]?
Answer: 1.22 fold enrichment (6-mer frequency, TF over GST control)

Question: What about the binding signal [11] of the same sequence?
Answer: 1.29 fold enrichment (6-mer frequency, TF over GST control)

Question: And the binding signal [12]?
Answer: 1.25 fold enrichment (6-mer frequency, TF over GST control)

Question: What about the binding signal [13] of the same sequence?
Answer: 1.33 fold enrichment (6-mer frequency, TF over GST control)

Question: And the binding signal [14]?
Answer: 1.21 fold enrichment (6-mer frequency, TF over GST control)

Question: What about the binding signal [15] of the same sequence?
Answer: 1.34 fold enrichment (6-mer frequency, TF over GST control)

Question: And the binding signal [16]?
Answer: 1.31 fold enrichment (6-mer frequency, TF over GST control)

Question: What about the binding signal [17] of the same sequence?
Answer: 1.34 fold enrichment (6-mer frequency, TF over GST control)

Question: What about the binding signal [18] of the same sequence?
Answer: 1.28 fold enrichment (6-mer frequency, TF over GST control)

Reference: article PMC7862700, “An all-to-all approach to the identification of sequence-specific readers for epigenetic DNA modifications on cytosine”
